Among the data in PubChem BioAssay (NCATS) are Potency and viability values, retold here.

Results filed as inconclusive are left out. Unmarked numbers belong to inactive results. Activity calls are given as the source filed them. Calls follow the shape of the dose curve; as a rule, active = well fitted cell-killing curve with a large enough effect; inconclusive = small, poorly fitted or top-dose-only effect, or effect the other way; inactive = no such curve, though single readings can be large or run the other way.

Assay [1] in a line: Quantitative High-Throughput drug screen in 47 multiple myeloma cell lines against the NCATS MIPE library collection: LP1_DSMZ cell viability assay (AID 1918982). Also: nearly all actives have a fitted effect of over 35% in size. In a few lines: (§1)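 500 cells/well; MIPE 4.0 drugs pin-transferred; 48 h, 37C, 5% CO2. CellTiter-Glo, 5 min RT, luminescence. Controls: DMSO 100%, media 0%.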
The nature of assay [2]: Quantitative High-Throughput drug screen in 47 multiple myeloma cell lines against the NCATS MIPE library collection: KMS28PE_JCRB cell viability assay (AID 1918983). Also: nearly all actives have a fitted effect of over 35% in size. An outline of the steps: as §1
The nature of assay [3]: Quantitative High-Throughput drug screen in 47 multiple myeloma cell lines against the NCATS MIPE library collection: L363_DSMZ cell viability assay (AID 1918984). Also: nearly all actives have a fitted effect of over 40% in size. The following applies: L363 myeloma viability, CellTiter-Glo ATP luminescence, 48 h; viability (% of control): at 45.8 µM (top of the series). In a few lines:
as §1
On the technique in general: Cellular ATP, detected with luciferase, serves as a proxy for viable cell number.

Assay [4] can be described thus: Quantitative High-Throughput drug screen in 47 multiple myeloma cell lines against the NCATS MIPE library collection: KMS34_JCRB cell viability assay (AID 1918985). Also: nearly all actives have a fitted effect of over 40% in size. An outline of the steps:
as §1

The nature of assay [5]: Quantitative High-Throughput drug screen in 47 multiple myeloma cell lines against the NCATS MIPE library collection: OCIMY7_PLB cell viability assay (AID 1918987). Also: nearly all actives have a fitted effect of over 65% in size. The following applies: OCI-MY7 myeloma viability, CellTiter-Glo ATP, 48 h; viability (% of DMSO): at 45.8 µM (top of the series). In a few lines:
as §1

A short description of assay [6]: Quantitative High-Throughput drug screen in 47 multiple myeloma cell lines against the NCATS MIPE library collection: VP6_DJ cell viability assay (AID 1919867). Also: nearly all actives have a fitted effect of over 40% in size. An outline of the steps: as §1
Assay [7] in a line: Quantitative High-Throughput drug screen in 47 multiple myeloma cell lines against the NCATS MIPE library collection: UTMC2_PLB cell viability assay (AID 1919868). Also: nearly all actives have a fitted effect of over 55% in size.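 As to viability (% of DMSO control): 100% = DMSO-only wells and 0% = media-only wells without cells.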 The following applies: CellTiter-Glo ATP luminescence, 48 h; viability (% of DMSO control): at 45.8 µM (top of the series). In a few lines:
as §1

Assay [8] in a line: Quantitative High-Throughput drug screen in 47 multiple myeloma cell lines against the NCATS MIPE library collection: OPM2_DSMZ cell viability assay (AID 1919872). Also: nearly all actives have a fitted effect of over 30% in size. An outline of the steps:
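Relative luminescence from CellTiter-Glo served as the viability signal, referenced to DMSO-treated (100%) and cell-free medium (0%) controls. Treatment lasted 48 hours at 37C with 500 cells per well.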

Assay [9] is described as follows: Quantitative High-Throughput drug screen in 47 multiple myeloma cell lines against the NCATS MIPE library collection: KMS11_JCRBsus cell viability assay (AID 1919873). Also: nearly all actives have a fitted effect of over 50% in size.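 As to viability (% of control): 100% = DMSO-only wells and 0% = media-only wells without cells.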 An outline of the steps:
as §1

Assay [10] can be described thus: Quantitative High-Throughput drug screen in 47 multiple myeloma cell lines against the NCATS MIPE library collection: KMS28BM_JCRB cell viability assay (AID 1919874). Also: nearly all actives have a fitted effect of over 35% in size. An outline of the steps:
as §1

The nature of assay [11]: Quantitative High-Throughput drug screen in 47 multiple myeloma cell lines against the NCATS MIPE library collection: OCIMY5_PLB cell viability assay (AID 1918988). Also: nearly all actives have a fitted effect of over 65% in size. An outline of the steps:
as §1

Assay [12] is described as follows: Quantitative High-Throughput drug screen in 47 multiple myeloma cell lines against the NCATS MIPE library collection: OPM1_PLB cell viability assay (AID 1918989). Also: nearly all actives have a fitted effect of over 40% in size. An outline of the steps:
as §1

Assay [13] can be described thus: Quantitative High-Throughput drug screen in 47 multiple myeloma cell lines against the NCATS MIPE library collection: SKMM1_PLB cell viability assay (AID 1919863). Also: nearly all actives have a fitted effect of over 35% in size. The following applies: SKMM1 myeloma viability, CellTiter-Glo ATP, 48 h; viability: stronger effect = lower value. An outline of the steps: as §1
Assay [14] can be described thus: Quantitative High-Throughput drug screen in 47 multiple myeloma cell lines against the NCATS MIPE library collection: U266_ATCC cell viability assay (AID 1919864). Also: nearly all actives have a fitted effect of over 35% in size.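 As to viability (% of DMSO control): 0% = media-only wells without cells and 100% = DMSO-only wells.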 An outline of the steps:
as §1

Assay [15] can be described thus: Quantitative High-Throughput drug screen in 47 multiple myeloma cell lines against the NCATS MIPE library collection: XG6_PLB cell viability assay (AID 1919865). Also: nearly all actives have a fitted effect of over 40% in size. In a few lines: as §1
Assay [16] in a line: Quantitative High-Throughput drug screen in 47 multiple myeloma cell lines against the NCATS MIPE library collection: XG1_PLB cell viability assay (AID 1919866). Also: nearly all actives have a fitted effect of over 35% in size. In a few lines:
as §1

Assay [17] in a line: Quantitative High-Throughput drug screen in 47 multiple myeloma cell lines against the NCATS MIPE library collection: PE2_PLB cell viability assay (AID 1919869). Also: nearly all actives have a fitted effect of over 35% in size.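 As to viability (% of control): 100% = DMSO-only wells and 0% = cell-free media-only wells.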 An outline of the steps: as §1
A short description of assay [18]: Quantitative High-Throughput drug screen in 47 multiple myeloma cell lines against the NCATS MIPE library collection: RPMI8226_ATCC cell viability assay (AID 1919871). Also: nearly all actives have a fitted effect of over 30% in size. In a few lines: as §1
Assay [19] is described as follows: Quantitative High-Throughput drug screen in 47 multiple myeloma cell lines against the NCATS MIPE library collection: PCM6_Riken cell viability assay (AID 1919870). Also: nearly all actives have a fitted effect of over 30% in size. An outline of the steps:
as §1
Potency is read from the fitted curve at half-maximal effect.

As to `CN(C)CCN(Cc1ccc(Cl)cc1)c1ccccn1`, the Potency result in assay [1], in assay [3], in [4], in assay [8] and in [9] was “inactive” each time. Besides, the Potency was 5.9 µM (active) in assay [2]; 14.8 µM (active) in [5]; 20.9 µM (active) in assay [6]; 16.6 µM (active) in assay [7]; 14.8 µM (active) in assay [10].
Take `CC1=C(CC(=O)O)c2cc(F)ccc2C1=Cc1ccc(S(C)=O)cc1` (stereo not given): the Potency result in assay [1], in assay [18] and in assay [8] was “inactive” each time. The Potency is 20.9 µM (active) in [2]; 13.2 µM (active) in assay [3]; 0.935 µM (active) in assay [11]; 26.4 µM (active) in [12]; 1.18 µM (active) in [14]; 1.05 µM (active) in assay [15]. The Potency in assay [16] is 0.935 µM (active); in [6], 7.43 µM (active); in assay [7], 18.7 µM (active); in assay [17], 20.9 µM (active); in [9], 3.72 µM (active). The viability (usually a read-out of living cells in per cent, often relative to untreated cells) in [13] is 92.7%.
Consider `Cc1ccccc1-n1c(Cn2nc(-c3cccc(O)c3)c3c(N)ncnc32)nc2cccc(C)c2c1=O`, for which the Potency in assay [1] was 11.8 µM (active); in [2], 9.35 µM (active); in assay [3] it was 2.35 µM (active); in assay [5], 2.96 µM (active); in assay [11] it was 10.5 µM (active); in assay [13] it was 8.33 µM (active). In addition, the Potency in assay [15] was 0.935 µM (active); in assay [16] it was 2.09 µM (active); in assay [6], 1.05 µM (active); in [7], 4.18 µM (active); in assay [17], 2.35 µM (active); in [19] it was 5.9 µM (active). Besides, the results for the Potency in assay [18], in assay [8] and in assay [9] were 13.2 µM (active), 8.33 µM (active) and 6.62 µM (active), respectively.
On to `O=C1C(CCC(O)c2ccc(F)cc2)C(c2ccc(O)cc2)N1c1ccc(F)cc1` (stereo not given), for which the Potency result in [1], in assay [2], in assay [3], in [4], in assay [5] and in [12] was “inactive” each time. The Potency result in assay [16], in assay [8] and in [9] was “inactive” each time. Further, the viability in assay [13] is 99.3%. Further, the values for the Potency in assay [15] and in [6] were 2.09 µM (active) and 3.32 µM (active), respectively.
`CC=C1C2C=C(C)CC1(N)c1ccc(=O)[nH]c1C2` (stereo not given): the Potency entry in assay [1], in assay [2], in [3], in assay [5], in assay [14] and in [15] was “inactive” each time. The Potency result in [17], in assay [8], in assay [9] and in [10] was “inactive” in each case.
For the compound `CC1(C)OC2CC3C4CC(F)C5=CC(=O)C=CC5(C)C4C(O)CC3(C)[C@]2(C(=O)CO)O1` (stereo not given in full), the Potency is 0.0023 µM (active) in assay [1]; 0.132 µM (active) in [3]; 20.9 nM (active) in assay [4]; 3.32 µM (active) in assay [6]; 0.0264 µM (active) in assay [9]. Besides, the Potency entry in [2], in assay [12], in assay [14], in assay [16], in assay [7] and in assay [19] was “inactive” each time. Besides, the Potency result in assay [8] and in [10] was “inactive” in each case. Moreover, in assay [13], the viability was 131%.
Consider `O=C(O)C1=CO[C@@H](O[C@@H]2O[C@H](CO)[C@H](O)[C@H](O)[C@H]2O)[C@@H]2C(CO)=CC[C@H]12`, for which the Potency result in [1], in [2], in assay [3], in assay [5], in assay [12] and in [15] was “inactive” throughout. For the same compound, the Potency result in [16], in assay [17], in assay [8], in assay [9] and in assay [10] was “inactive” each time. Also, the viability in assay [13] is 118%.
Consider `COc1ccc(-c2cc(=O)c3c(O)cc(O[C@@H]4O[C@H](CO[C@@H]5O[C@@H](C)[C@H](O)[C@@H](O)[C@@H]5O)[C@@H](O)[C@H](O)[C@@H]4O)cc3o2)cc1O`, for which the Potency entry in [1], in [2], in assay [3], in assay [4], in assay [18] and in assay [8] was “inactive” throughout. The Potency result in assay [9] and in assay [10] was “inactive” throughout. The Potency in assay [5] was 10.5 µM (active); in assay [11], 18.7 µM (active); in [14], 18.7 µM (active); in [15], 9.35 µM (active); in assay [16] it was 8.33 µM (active); in assay [6], 14.8 µM (active). Also, the Potency in assay [17] was 23.5 µM (active); in assay [19], 11.8 µM (active). Besides, the viability in assay [13] is 120%.
For `CN(C)CCOc1ccc(-c2nc(-c3ccc4c(c3)CCC4=NO)c(-c3ccncc3)[nH]2)cc1`, the Potency in [1] was 20.9 µM (active); in assay [2], 23.5 µM (active); in assay [3] it was 6.62 µM (active); in assay [11] it was 23.5 µM (active); in assay [13], 20.9 µM (active); in [14], 26.4 µM (active). Further, the Potency in assay [15] is 16.6 µM (active); in [16], 18.7 µM (active); in assay [6] it was 18.7 µM (active); in assay [17] it was 16.6 µM (active); in assay [19] it was 10.5 µM (active); in assay [18] it was 20.9 µM (active). Moreover, the Potency was 16.6 µM (active) in assay [8], 11.8 µM (active) in assay [9] and 9.35 µM (active) in assay [10].
With `CN[C@@H](C)[C@H]1[C@H](O)C[C@@]2(C)[C@@H]3CC[C@H]4C(C)(C)[C@@H](NC)CC[C@@]45C[C@@]35CC[C@]12C`, the Potency result in assay [1], in [2], in assay [3], in assay [4], in assay [12] and in [14] was “inactive” each time. The Potency entry in assay [17], in assay [18] and in [8] was “inactive” each time. For the same compound, the Potency in [15] is 23.5 µM (active).
Consider `OC[C@H]1O[C@@H](O[C@H]2[C@@H](O)[C@@](O)(CO)O[C@@H]2CO)[C@H](O)[C@@H](O)[C@@H]1O`, for which the Potency result in [1], in assay [2], in [3], in assay [4], in assay [5] and in assay [11] was “inactive” each time. In addition, the Potency result in [12], in [14], in assay [15], in [7], in assay [18] and in assay [8] was “inactive” throughout. The Potency entry in assay [9] is “inactive”. In addition, the viability in assay [13] is 96.6%. Moreover, the Potency in assay [16] is 3.72 µM (active).
